High-throughput results (PubChem BioAssay)
CCHFV vOTU inh – CCHFV vOTU protease inhibition | Pep-AMC fluorescence | inhibition, % at 11.5 µM | 0.55% of 370,000 active; in the data active = inhibition above about 30%; note: 0% = vehicle wells with enzyme and 100% = no enzyme wells
Sa ugtP lethal – growth inhibition of S. aureus ugtP deletion strain. S. aureus RN4220 ugtP deletion, OD600 growth, 16 h. growth inhibition, % (test concentration not listed). 0.54% of 330,000 active. AID 1259309; in the data active = growth inhibition above about 68%;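 note: plate controls were untreated wells for no effect and antibiotic for full effect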
MazEF act – activators of E. coli MazEF toxin-antitoxin RNase. AID 504720. activation, % at 20 µM. 0.32% of 350,000 active. FAM/BHQ RNA-DNA oligo cleavage fluorescence, 5 h; in the data active = activation above about 50%
Target sequence (P0AE70 whole entry, looked up): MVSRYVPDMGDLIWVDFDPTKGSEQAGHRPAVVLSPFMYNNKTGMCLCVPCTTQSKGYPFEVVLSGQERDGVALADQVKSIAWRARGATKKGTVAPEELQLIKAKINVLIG
RN4220 kill – kills Staphylococcus aureus RN4220; 0.33% of 330,000 active; S. aureus RN4220 growth, OD600, 16 h; AID 1259311; inhibition, % (test concentration not listed); in the data active = inhibition above about 85%;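 note: plate controls were untreated cells for no effect and reference antibiotic for full effect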
Mtb betalactam – beta-lactam sensitization of Mtb H37Rv | inhibition, % at 25 µM | M. tuberculosis H37Rv growth with meropenem, percent inhibition | AID 434955 | 0.27% of 330,000 active; call rule not given here;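 note: growth measured after seven days incubation then overnight dye step; 0% = bacteria only wells and 100% = bacteria with antibiotic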
SARS 3CLpro inh – SARS-CoV 3CLpro protease inhibition. inhibition, % at 6 µM. recombinant SARS-CoV 3CLpro, quenched FRET peptide cleavage. P0C6X7. 0.14% of 290,000 active. AID 1706; in the data active = inhibition above about 12%
Active calls of the source: *; ? = inconclusive; . = not tested or not shown; + = active, no number. The list is not random: actives were taken first. Their share in the collection is about 1.3%.

SMILES | CCHFV vOTU inh | Sa ugtP lethal | MazEF act | RN4220 kill | Mtb betalactam | SARS 3CLpro inh
Cc1ccc2c(c1)[C@H]1[C@H](CO2)[C@H](c2ccccc2)[C@]2(C)C(=O)N(Cc3ccc(F)cc3)CC(=O)N12 | 11.7 | . | 309.8* | . | 5.8 | .
Nc1c2c(nc3ccc(Br)cc13)N(c1ccccc1)CC2 | 8.3 | 46.9 | 12.0 | 21.3 | 15.6 | 6.5
COc1ccccc1NC(CC(=O)c1ccccc1)C(=O)OCC(=O)c1ccc(C)cc1 (configuration not stated) | -16.2 | 83.6* | 7.1 | 6.2 | 98.8 | -0.4
COc1ccccc1C=C1SC(=S)NC1=O | -1.4 | . | -0.7 | . | . | .
CC1C(=O)C(C)C(c2ccccc2)N(N=O)C1c1ccccc1 (configuration not stated) | 8.2 | . | 1.5 | . | . | .
CCOC(=O)CCC(C)=NN=C1SC(CC(=O)O)C(=O)N1c1ccccc1 (configuration not stated) | . | -1.4 | . | 5.1 | . | .
O=C(CSc1nnc(SCc2ccc(Cl)cc2)s1)NN=Cc1c(Cl)cccc1Cl | . | -2.3 | . | -5.9 | . | .
CCN1C(c2ccccc2)C(C)C(=O)C(C)C1c1ccccc1 (configuration not stated) | -8.2 | 90.6* | -1.4 | -13.3 | 1.0 | -2.8
CC1=CC(=NOS(=O)(=O)c2ccccc2)C(C)=CC1=O | . | 10.1 | . | 3.3 | . | .
Cc1cccc(C)c1NC(=O)C1c2cccc[n+]2CC(=O)N1Cc1ccc2c(c1)OCO2 (configuration not stated) | -11.8 | -2.3 | 0.3 | 7.2 | 6.0 | -5.5
COc1ccc(C2C=CCN(C(=O)c3ccccc3)CC(=O)N2Cc2ccc(F)cc2)cc1 (configuration not stated) | . | 4.0 | . | 8.9 | . | .
O=C(C1=NN[C@@H]2C(=O)N(c3cccc(F)c3)C(=O)[C@H]12)c1ccc2ccccc2n1 | -5.0 | . | 72.9* | . | -1.3 | -0.2
O=C(C1=NN[C@@H]2C(=O)N(c3cccc(C(F)(F)F)c3)C(=O)[C@H]12)c1ccc2ccccc2n1 | 24.4 | -7.4 | 96.5* | 2.3 | -3.7 | 1.0
COC(=O)C=CCC(C)OS(N)(=O)=O (configuration not stated) | . | 2.6 | . | 4.7 | . | .
Cc1ccc(NS(=O)(=O)c2ccc3[nH]c(=O)[nH]c3c2)cc1 | 3.0 | 4.4 | -15.9 | -0.3 | 2.2 | -4.8
CCOc1cc(C=NO)cc(Br)c1OCC(=O)NCc1ccccc1 | . | 9.6 | . | 20.7 | . | .
O=C1c2ccccc2C(=O)c2c1ccc(O)c2O | 8.6 | . | -115.2 | . | . | .
COc1cc(C=NNc2nc(N3CCCCC3)nc(N3CCCCC3)n2)ccc1OC(=O)c1ccco1 | . | 3.5 | . | 1.8 | . | .
CN(C)CCCN(C(=O)COc1ccc(Cl)cc1)c1nc2cc3c(cc2s1)OCCO3 | -11.8 | 90.8* | 34.7 | -0.8 | -5.4 | .
OC1c2ccccc2C(Cc2cncs2)C1Br (configuration not stated) | . | -3.9 | . | 8.9 | . | .
COc1ccc(C=NNc2nnc(C)n2N)cc1OC(C)=O | . | 13.6 | . | -0.1 | . | .
CCN(CC)CCNC(=O)c1ccc2c(c1NCCO)C(=O)c1ccccc1C2=O | 58.9* | 8.3 | 10.3 | 27.2 | 28.0 | 0.3
Cn1cnnc1SCc1ccc(C(=O)NN=Cc2cccs2)cc1 | . | 3.1 | . | 3.7 | . | .
O=C(NN=Cc1cccs1)c1cccc(S(=O)(=O)Nc2ccc(Cl)cc2)c1 | . | -0.3 | . | 2.5 | . | .
CCCCCCCCN1C(=O)[C@@H](CC(=O)NCCCOCCCC)C[C@@]2(C(=O)OC)C1=C[C@H](C1CCCC1)O[C@@H]2C | 8.4 | . | . | . | . | .
SMILES | CCHFV vOTU inh | Sa ugtP lethal | MazEF act | RN4220 kill | Mtb betalactam | SARS 3CLpro inh
N#CC(C#N)=C1C=C2C=C(N3CCCCC3)CCC2CC1 (configuration not stated) | . | -7.4 | + | 2.9 | -1.4 | -81.6
Cc1ccc2c(c1)sc[n+]2Cc1ccccc1 | -4.0 | 99.3* | -6.3 | 20.8 | 4.3 | 4.0
O=[N+]([O-])c1ccccc1C=NNc1nnc(-c2ccccc2)c(-c2ccccc2)n1 | . | -4.0 | . | 5.0 | . | .
C=CCn1c(SC(F)F)nc2scc(-c3ccco3)c2c1=O | 21.4 | 95.2* | -3.7 | 7.0 | 1.0 | 2.7
Cc1c(OCC(=O)NCc2ccncc2)ccc2c3c(c(=O)oc12)CCCC3 | -2.9 | 3.8 | 52.5* | -1.3 | -1.2 | -0.5
CSc1nc(Cl)c(Cc2ccc(OC(C)C)cc2)c(N2CCOCC2)n1 | 0.5 | 97.5* | 3.9 | -4.8 | 35.9 | 0.6
CCOc1cc(C=NNc2nncc(-c3ccccc3)n2)ccc1O | . | -21.7 | . | 5.0 | . | .
C#CCOCCOCCOCCNc1nc(N2CCOCC2)nc(N2CCN(C(=O)C(C)n3cc(CCCN=C(N)N)nn3)CC2)n1 (configuration not stated) | . | -4.3 | . | 4.5 | . | .
NC(=O)c1oc2ccccc2c1NC(=O)c1nc2ccccc2s1 | 3.9 | -0.3 | 10.4 | 0.5 | -14.6 | 3.7
Cc1cc(NC(=O)CSc2nc3ccccc3cc2C#N)no1 | 10.1 | 4.1 | 54.9* | 2.0 | 6.6 | 2.5
Cc1c(OCC(=O)NCc2cccnc2)ccc2c3c(c(=O)oc12)CCCC3 | -0.2 | 2.8 | 17.2 | 2.5 | 3.0 | -2.2
Cc1nnc(SCC2=C(C(=O)O)N3C(=O)C(NC(=O)c4cccc(F)c4F)C3SC2)s1 (configuration not stated) | 5.8 | 100.5* | 5.8 | 99.5* | -5.1 | -4.0
CCNC(=S)NN=Cc1ccc(C(=O)O)cc1 | . | 7.0 | . | 15.5 | . | .
Cc1ccc2[nH]c3c(c2c1)CCC3=O | -48.3 | 0.9 | 8.0 | 11.1 | -1.9 | 6.4
CCOC(=O)C1C2COc3ccccc3C2N2C(=O)N(c3ccc(Cl)cc3)C(=O)[C@@]12C (some centres not stated) | . | -2.1 | . | -1.2 | . | .
Cc1cc(C=NNC(=O)c2c(Br)cnn2C)c(C)n1-c1cccc(Br)c1 | . | 27.2 | . | 1.2 | . | .
COc1ccc(Br)cc1C=NNC(=O)CNC(=O)C1COc2ccccc2O1 (configuration not stated) | . | 2.2 | . | 3.3 | . | .
Cc1cccc(N2CCc3c2nc2ccc(Br)cc2c3N)c1 | -16.3 | 99.6* | 6.8 | 99.0* | 93.9 | 3.6
CCC[n+]1c(C)sc2c3c(ccc21)CCCC3 | . | 94.6* | 9.5 | 97.2* | -10.2 | -0.8
CCOc1cccc(CNCCc2c(C)[nH]c3ccc(OC(F)(F)F)cc23)c1O | 13.6 | . | 51.8* | . | 99.8 | 2.9
O=C(O)c1cccc(-c2ccc(/C=c3/sc4nc5ccccc5n4c3=O)o2)c1 | -2.2 | . | 580.8* | . | -7.8 | 7.4
Oc1ccccc1Nc1nc(NCc2ccccc2)c2ccccc2n1 | 16.9 | 27.8 | 57.0* | 27.4 | 100.0 | 0.6
Cc1cc(C(=O)COC(=O)c2cc(Cl)ccc2N)c(C)n1Cc1ccco1 | 0.5 | 99.4* | -0.4 | 82.0 | 3.6 | 2.4
Nc1nc(NC(=O)c2ccccc2)nn1-c1ccccc1 | 1.2 | 5.6 | -0.3 | 5.8 | -0.1 | -10.1
CCC(C)(C)c1ccc(OCCCC[n+]2cccc(C)c2C)c(C(C)(C)CC)c1 | 19.9 | 100.5* | -14.7 | 100.8* | 100.1 | 4.4
CC1(c2ccccc2)CC(C)(C)N(C(=O)C2CCCO2)c2ccccc21 (configuration not stated) | 35.2* | 11.8 | -8.0 | 13.7 | -0.5 | 1.1
